# Screening data from PubChem.
# aSyn UTR act: Activators working through SNCA 5'UTR binding (MLPCN); alpha-synuclein 5'UTR reporter, activators screen; 7.1% of 300,000 active; activity score, % (tested at 7.5 µM), hits read low; in the data active = activity score below about -60%
# Active calls of the source: *. Not all results are given here.
SMILES,aSyn UTR act
O=c1c(-c2ccc(O)cc2)coc2cc(O)ccc12,-93*
CCCCC(=NCCc1c(C)[nH]c2ccc(OC)cc12)C1=C(O)CC(c2ccccc2)CC1=O (configuration not stated),119
COc1ccc(-c2nc(C#N)c(NC(C)C)o2)cc1,-68*
CC(=O)c1cccc(N=Nc2c(C)[nH]c3ccccc23)c1,-150*
O=C(Nc1nc2ccccc2s1)c1ccc(F)cc1,-89*
c1ccc(-c2cnnc(N3CCCCC3)n2)cc1,-140*
CC(C)c1ccc(C2C3CSCC=C3C(C#N)=C(N)C2(C#N)C#N)cc1 (configuration not stated),-84*
Nc1nnc(SCc2coc(-c3ccc(Cl)cc3)n2)s1,-118*
COc1ccc(N/C=C\C(=O)c2ccc3ccccc3c2)cc1,-212*
O=C(NCc1ccco1)c1cc(-c2ccc3c(c2)OCO3)on1,-97*
CC1CCN(C(=O)c2ccc3ccccc3c2)CC1,-152*
CCC(C)c1ccc(Nc2ncccc2C#N)cc1 (configuration not stated),-176*
COc1ccc(/C=C2/C(=O)N(c3ccccc3)N=C2C)cc1,61
CCOC(=O)c1nn(-c2ccc3c(c2)OCO3)cc1O,-144*
CC1CCCCN1C(=O)CSc1nnc(-c2ccc(Cl)s2)o1 (configuration not stated),-69*
O=C(/C=C/c1ccco1)NC(=S)Nc1ccccc1,-104*
Cc1nnc(SCC(=O)Nc2nsc(-c3ccc(C(C)(C)C)cc3)n2)s1,-70*
Cc1ccccc1C(=O)N1CCN(c2ccc(NC(=O)c3ccc([N+](=O)[O-])o3)cc2)CC1,-168*
O=S(=O)(Cc1nc2ccccc2s1)c1ccccc1,-69*
CCCCc1c(O)nc(SCC(=O)c2ccccc2)[nH]c1=O,-87*
COc1ccc(-c2noc(-c3ccccc3Cl)n2)cc1OC,-180*
N#Cc1c(Cl)nsc1NC(=O)c1ccccc1,-66*
Cc1ccc(C(=O)c2c3ccccc3[n+]([O-])n2[C@@H](C)C(N)=O)cc1,-87*
CC(O)CNc1nc2sc3c(c2c(=O)n1CCc1ccccc1)CCCCC3 (configuration not stated),-72*
Cc1ccc(NC(=O)C(C)OC(=O)c2n[nH]c3ccccc23)cc1 (configuration not stated),-71*
SMILES,aSyn UTR act
COc1ccccc1N1CCN(c2ccc(-c3ccccc3)nn2)CC1,79
CCCc1ccc2oc(C(=O)NCCc3cnn(C)c3)c(C)c2c1,-182*
Cc1ccccc1OCc1nc(-c2ccc(NC(=O)c3cccs3)cc2)no1,-277*
OCc1c(OCc2cccc(F)c2)ccc2ccccc12,-111*
Cc1csc2ncc(C(=O)Nc3ccccc3Cl)c(=O)n12,-204*
O=C(CCc1nnc(-c2ccc3c(c2)OCO3)o1)N1CCC(c2ccc(F)cc2)C1 (configuration not stated),-104*
COc1ccc2c(c1)CCc1c-2nc2ccccc2c1N1CCOCC1,-87*
Cc1n[nH]c(=O)n1-c1ccc(OCc2ccccc2)cc1,-91*
Nc1c(C(=O)Nc2ccc3c(c2)OCCO3)nnn1Cc1cccc(Br)c1,-163*
CNC(=O)c1sc2nc(-c3ccc(OC)cc3)cn2c1C,-138*
C/C(=N/NC(=O)c1ccccn1)c1ccc(O)cc1,-90*
CCc1ccc(NC(=S)Nc2cc(C(=O)O)ccc2N2CC3CC(C2)c2cccc(=O)n2C3)cc1 (configuration not stated),-114*
O=C(CSc1nnc(-c2cccnc2)o1)Nc1ccc(Cl)cc1,-62*
O=C(Cc1nc2ccccc2[nH]1)c1ccc(Cl)cc1,-80*
c1ccc2[nH]c(-c3ccc4c(c3)OCO4)nc2c1,79
c1ccc(Nc2nc(-c3cccs3)cs2)nc1,-165*
Brc1cccc(-c2nc(-c3ccncc3)no2)c1,-100*
Cc1cc(C)cc(Oc2ncnc3c2ncn3Cc2c(Cl)cccc2Cl)c1,35
Cc1ccc(NC(=O)c2cnc3ccccc3n2)cc1C,-96*
Cc1c(/C=N/Nc2ccc(C(=O)O)cc2)c2ccccc2n1C,-119*
Cc1csc(NC(=O)c2ccc(Cl)nc2)n1,-93*
Cc1ccccc1OCC(=O)Nc1ccc2c(c1)OCO2,-140*
CCCN1CCN(c2ncnc3c2nnn3Cc2ccccc2)CC1,-69*
CCOC(CNC(=O)c1ccc2nc(N3CCC(C)CC3)sc2c1)OCC,-180*
CCN(CC)c1ccc(NC(=O)c2ccc3c(c2)OCO3)cc1,-133*
SMILES,aSyn UTR act
CCOc1ccc(C(=O)NC(Cc2ccccc2)C(=O)OC)cc1 (configuration not stated),-104*
CCN(CC)C(=O)c1sc2nc(-c3ccc(OC)cc3)cn2c1C,-150*
Cc1ccc2c(c1)COc1c3ccc(C(=O)NC(C)C)cc3nn1-2,-204*
CS(=O)(=O)c1ccc2nc(NC(=O)c3ccccc3Br)sc2c1,-104*
O=c1oc2ccc3ccccc3c2cc1-c1nc2ccccc2o1,-87*
CCOC(=O)c1cnc(SCCc2ccccc2)nc1N,-102*
N/C(=N\OC(=O)c1cccc(Br)c1)c1ccccn1,72
O=C(CSc1ccccn1)Nc1ccc2ccccc2c1,-159*
CCCOc1ccccc1C1CC(=O)Nc2cc3c(cc21)OCCO3 (configuration not stated),103
Cc1cc(C)nc(NC(=O)Nc2ccc(F)cc2F)n1,-112*
Oc1ccc(-c2csc(-c3c[nH]c4ccccc34)n2)c(O)c1,-323*
COc1ccc(Cc2nc3ccc(C(=O)NCC(C)(C)OC)cc3o2)cc1,-116*
O=C(COc1ccccc1)Nc1nccs1,-100*
C/C(=N\Nc1nc(-c2ccc(C)cc2C)cs1)c1cc2ccccc2oc1=O,-72*
COc1ccc2nc(-c3ccccc3)cc(OC)c2c1,-107*
Cn1ncc2cc(NC(=S)NC(=O)c3ccccc3)ccc21,-201*
Cc1ccc(OCc2ccc(C(=O)O)o2)cc1C,-188*
CN(C)CCNC(=O)c1cc2sc3ccccc3c2s1,-127*
O=C(Nc1nc(COc2ccccc2)cs1)C12CC3CC(CC(C3)C1)C2,-147*
CCOC(=O)c1nn(-c2ccc(C)c(C)c2)cc1O,-141*
CCOc1ccc(N(CC(=O)Nc2ccc(C)cc2)S(C)(=O)=O)cc1,-113*
Cc1cc(NC(=O)CSc2nc(C3CC3)nc3sc4c(c23)CCC(C)C4)no1 (configuration not stated),-70*
Cc1ccc(NC(=O)c2cc3cc(OC(F)(F)F)ccc3[nH]2)cc1,-77*
CN(C)C(=S)Nc1nc2ccccc2s1,-137*
O=C(Nc1ccccc1)Nc1scc2c1c(=O)oc1ccccc12,-123*
SMILES,aSyn UTR act
Cc1ccc2nc(N3C(=O)C(O)=C(C(=O)c4cc5ccccc5o4)C3c3cccs3)sc2c1 (configuration not stated),-85*
Clc1nnc(NN=C2CCCC2)c2ccccc12,-194*
N#Cc1c(/N=C/c2cc3ccccc3s2)sc2c1CCC2,-150*
COc1cc(-c2cc(C(=O)Nc3nc4ccccc4s3)c3ccccc3n2)cc(OC)c1OC,-65*
O=C(OCc1ccccn1)c1ccc(COc2ccc3ccccc3c2)o1,-104*
c1ccc(-n2ncc3c(NC4CCCCCC4)ncnc32)cc1,-97*
COc1ccc(-c2cn(-c3ccccc3)c(=S)[nH]2)cc1OC,-100*
CCN(CC)c1ccc(/C=C(/C#N)c2nc3ccccc3[nH]2)c(OC(C)C)c1,-211*
CCCSc1nsc(NC(=O)CCC)n1,-142*
CC1CCC(NC(=O)c2ccc(NS(=O)(=O)c3ccc4[nH]c(=O)[nH]c4c3)cc2)CC1 (configuration not stated),-124*
